In PubChem BioAssay (Tox21):
Results filed as inconclusive are left out. A call without a number means that no potency is given here. The source made the active and inactive calls. Unless noted, calls come from the whole dose curve; as a rule, active = well fitted curve in the direction sought with a large enough effect in the repeat runs; inconclusive = weak or mixed curves; inactive = no such curve, though single readings can be large; an effect the other way counts as inactive or inconclusive. Positions of bridges follow the written chain, without caps; N, C: chain ends. Non-standard residues stand in square brackets, D forms with d. Residues, ends and D or L forms follow the SMILES beside them. *: point of attachment. Dab(CH2SO3H) = N[C@@H](CCNCS(=O)(=O)O)C(=O)O; X3 = CC[C@@H](C)CCCCC(=O)*; Dab = NCC[C@H](N)C(=O)O

Key:
[1] = qHTS assay to test for compound auto fluorescence at 535 nm (green) in HEK293 cells (AID 720680)
[2] = qHTS assay to test for compound auto fluorescence at 460 nm (blue) in HEK293 cell free culture (AID 720681)
Method in brief: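 Test compounds were pinned into cell-free culture medium (DMEM with 10% FBS) and fluorescence was read directly at Ex/Em 405/460 nm. Signals were expressed as fluorescence equivalents of triamterene, with DMSO vehicle as control.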

[3] = qHTS assay to test for compound auto fluorescence at 535 nm (green) in HEK293 cell free culture (AID 720682)
Method in brief: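 Each library compound, or DMSO control, is added by pintool to medium alone, comprising DMEM and 10% FBS. Emission at 535 nm following 485 nm excitation is quantified against fluorescein.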

[4] = qHTS assay to test for compound auto fluorescence at 590 nm (red) in HEK293 cell free culture (AID 720683)
Method in brief: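 Tox21 10K library compounds were pinned into cell-free DMEM with 10% FBS and fluorescence was read at excitation 540 nm. Activity is expressed as Rose Bengal sodium equivalency.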

[5] = qHTS assay to test for compound auto fluorescence at 590 nm (red) in HepG2 cell free culture (AID 720684)
Method in brief: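 Measured in medium alone (MEM containing 10% FBS) following pintool addition of compound; emission at 590 nm with 540 nm excitation, referenced to Rose Bengal sodium.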

[6] = qHTS assay to test for compound auto fluorescence at 460 nm (blue) in HepG2 cell free culture (AID 720685)
Method in brief: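 Compound (23 nL) or DMSO pinned into cell-free MEM with 10% FBS; blue fluorescence read at 405/460 nm excitation/emission, expressed as auto-fluorescence equivalency to triamterene.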

[7] = qHTS assay to test for compound auto fluorescence at 535 nm (green) in HepG2 cell free culture (AID 720686)
[8] = qHTS assay to test for compound auto fluorescence at 460 nm (blue) in HepG2 cells (AID 720687)
Method in brief: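 Cells (2,000/well in MEM with 10% FBS) attached overnight at 37 C, then were exposed to compound or DMSO for 1 hr at 37 C, 5% CO2. Fluorescence read at Ex/Em 405/460 nm, expressed as triamterene-equivalent signal.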

[9] = target: Glucocorticoid receptor (Homo sapiens) (UniProt P04150); assay: qHTS assay to identify small molecule agonists of the glucocorticoid receptor (GR) signaling pathway (AID 720691; active = well fitted activation curve with a large enough effect in the signal ratio in the repeat runs, not every such curve was filed as active; the % refers to the signal ratio); conditions: GR-bla HeLa, beta-lactamase reporter ratio, 18 h; activation: at 62.4 µM (top of the series)
Glucocorticoid receptor (Homo sapiens), sequence (P04150 whole entry, looked up): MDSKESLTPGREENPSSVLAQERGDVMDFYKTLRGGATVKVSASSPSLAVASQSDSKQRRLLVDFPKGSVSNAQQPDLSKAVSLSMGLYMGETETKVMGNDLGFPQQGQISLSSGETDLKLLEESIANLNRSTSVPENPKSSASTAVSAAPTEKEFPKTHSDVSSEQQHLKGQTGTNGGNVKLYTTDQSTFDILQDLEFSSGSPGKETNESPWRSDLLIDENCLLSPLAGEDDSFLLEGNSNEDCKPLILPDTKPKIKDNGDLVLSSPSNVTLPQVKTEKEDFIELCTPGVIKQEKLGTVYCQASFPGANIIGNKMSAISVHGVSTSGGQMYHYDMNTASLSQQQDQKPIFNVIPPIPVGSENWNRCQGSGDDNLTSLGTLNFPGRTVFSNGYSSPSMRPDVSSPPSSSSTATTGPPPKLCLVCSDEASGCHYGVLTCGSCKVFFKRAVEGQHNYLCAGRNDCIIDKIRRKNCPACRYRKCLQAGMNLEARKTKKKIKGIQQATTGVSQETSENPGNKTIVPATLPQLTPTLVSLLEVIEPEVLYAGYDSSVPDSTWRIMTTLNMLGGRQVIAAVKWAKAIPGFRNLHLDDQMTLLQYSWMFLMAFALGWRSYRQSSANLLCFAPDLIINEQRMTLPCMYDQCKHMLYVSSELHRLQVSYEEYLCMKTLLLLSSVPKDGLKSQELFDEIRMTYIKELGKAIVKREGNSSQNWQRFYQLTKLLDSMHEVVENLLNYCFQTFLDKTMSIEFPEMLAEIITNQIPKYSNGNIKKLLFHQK
Method in brief: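 Fluorescence intensity from LiveBLAzer B/G FRET substrate (2 h, room temperature) reports beta-lactamase expression driven by the glucocorticoid response element in GR-bla HeLa cells after 18 h compound exposure at 37 C.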

[10] = target: Glucocorticoid receptor (Homo sapiens) (UniProt P04150); assay: qHTS assay to identify small molecule antagonists of the glucocorticoid receptor (GR) signaling pathway (AID 720692; active = well fitted inhibition curve with a large enough effect in the signal ratio in the repeat runs, not every such curve was filed as active; the % refers to the signal ratio)
Method in brief: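 HeLa GR-bla cells; cmpd + dex 5 nM final, 18 h 37 C; LiveBLAzer B/G FRET substrate 2 h RT; fluorescence intensity read. Antagonist mode, qHTS.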

[11] = qHTS assay to identify small molecule antagonists of the glucocorticoid receptor (GR) signaling pathway - cell viability counter screen (AID 720693); note: nearly all actives have a fitted effect of over 55% in size
[12] = qHTS assay for identifying genotoxic compounds that show differential cytotoxicity against isogenic chicken DT40 cell lines with known DNA damage response pathways - wild type cell line (AID 743012); note: nearly all actives have a fitted effect of over 60% in size; note: potency is the fitted concentration of half-maximal effect
Method in brief: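 Wild type DT40, 300 cells/well, ~0.5 h settle at 37 C/5% CO2; compounds in DMSO added by pintool; 40 h at 37 C/5% CO2; CellTiter-Glo, 30 min RT; luminescence.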

[13] = qHTS assay for identifying genotoxic compounds that show differential cytotoxicity against isogenic chicken DT40 cell lines with known DNA damage response pathways - Rev3 mutant cell line (AID 743014); note: nearly all actives have a fitted effect of over 55% in size; note: potency is the fitted concentration of half-maximal effect
[14] = qHTS assay for identifying genotoxic compounds that show differential cytotoxicity against isogenic chicken DT40 cell lines with known DNA damage response pathways - Rad54/Ku70 mutant cell line (AID 743015); note: nearly all actives have a fitted effect of over 60% in size; note: potency is the fitted concentration of half-maximal effect
[15] = target: Androgen receptor (Homo sapiens) (UniProt P10275); assay: qHTS assay to identify small molecule antagonists of the androgen receptor (AR) signaling pathway (AID 743035; active = well fitted inhibition curve with a large enough effect in the signal ratio in the repeat runs, not every such curve was filed as active; the % refers to the signal ratio)
Androgen receptor (Homo sapiens), sequence (P10275 whole entry, looked up): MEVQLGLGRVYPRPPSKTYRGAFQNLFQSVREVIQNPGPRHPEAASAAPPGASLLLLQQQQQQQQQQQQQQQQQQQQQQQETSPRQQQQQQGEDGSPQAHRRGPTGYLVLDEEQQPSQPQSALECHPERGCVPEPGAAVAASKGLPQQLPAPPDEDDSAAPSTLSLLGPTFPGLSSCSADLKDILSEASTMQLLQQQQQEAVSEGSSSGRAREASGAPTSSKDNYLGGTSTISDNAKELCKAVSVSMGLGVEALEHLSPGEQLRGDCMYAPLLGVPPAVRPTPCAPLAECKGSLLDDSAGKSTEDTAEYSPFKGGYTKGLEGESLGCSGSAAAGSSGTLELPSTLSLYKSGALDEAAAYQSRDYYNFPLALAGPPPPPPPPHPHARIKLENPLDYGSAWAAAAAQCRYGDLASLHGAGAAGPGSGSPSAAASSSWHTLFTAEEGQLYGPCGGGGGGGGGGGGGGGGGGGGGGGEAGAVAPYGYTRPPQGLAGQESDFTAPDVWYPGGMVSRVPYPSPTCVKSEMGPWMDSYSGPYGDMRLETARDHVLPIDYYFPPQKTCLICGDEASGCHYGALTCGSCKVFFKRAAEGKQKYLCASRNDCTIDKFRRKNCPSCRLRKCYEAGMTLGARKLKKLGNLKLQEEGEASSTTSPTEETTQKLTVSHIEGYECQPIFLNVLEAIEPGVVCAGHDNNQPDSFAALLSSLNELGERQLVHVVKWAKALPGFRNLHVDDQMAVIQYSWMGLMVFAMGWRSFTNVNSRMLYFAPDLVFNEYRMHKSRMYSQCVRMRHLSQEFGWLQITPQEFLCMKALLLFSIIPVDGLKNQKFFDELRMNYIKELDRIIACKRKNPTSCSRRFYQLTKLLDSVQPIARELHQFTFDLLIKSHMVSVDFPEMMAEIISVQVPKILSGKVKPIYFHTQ
Method in brief: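 Fluorescence from a beta-lactamase FRET substrate (LiveBLAzer B/G, 2 h, room temperature) measured inhibition of R1881-stimulated signaling in GeneBLAzer AR-UAS-bla HEK293 cells exposed to compound for 16 h at 37C.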

[16] = target: Androgen receptor (Homo sapiens) (UniProt P10275); assay: qHTS assay to identify small molecule agonists of the androgen receptor (AR) signaling pathway (AID 743036; active = well fitted activation curve with a large enough effect in the signal ratio in the repeat runs, with a control signal flat, not every such curve was filed as active; the % refers to the signal ratio)
Method in brief: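 Following a 4 h settling period, AR-UAS-bla HEK293 cells were dosed with compounds for 16 h at 37C. A 2 h room-temperature incubation with LiveBLAzer B/G FRET substrate preceded the fluorescence measurement.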

[17] = target: Androgen receptor (Homo sapiens) (UniProt P10275); assay: qHTS assay to identify small molecule agonists of the androgen receptor (AR) signaling pathway using the MDA cell line (AID 743040; note: nearly all actives have a fitted effect of over 20% in size)
Method in brief: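 Luminescence from ONE-Glo, read after 30 min at room temperature, reflects MMTV-driven luciferase in MDA-kb2 cells (AR- and GR-responsive). Treatment lasted 16 h at 37C, 0% CO2.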

[18] = qHTS assay to identify small molecule antagonists of the androgen receptor (AR) signaling pathway using the MDA cell line - cell viability counter screen (AID 743041; note: nearly all actives have a fitted effect of over 45% in size)
Method in brief: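 Viability counter screen run alongside the AR antagonist reporter: cells seeded 5 h before compound, R1881 added, 16 h incubation at 37C without CO2, fluorescent CellTiter-Fluor signal quantified.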

[19] = target: Androgen receptor (Homo sapiens) (UniProt P10275); assay: qHTS assay to identify small molecule antagonists of the androgen receptor (AR) signaling pathway using the MDA cell line (AID 743042; note: nearly all actives have a fitted effect of over 55% in size)
Method in brief: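 MDA-kb2 cells (human breast carcinoma, stably carrying an MMTV-luciferase reporter responsive to AR and GR) were plated at 3,000 cells/well and preincubated 5 hr at 37C, then given compound plus R1881 agonist for 16 h. ONE-Glo luminescence was read.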

[20] = qHTS assay to identify small molecule antagonists of the androgen receptor (AR) signaling pathway - cell viability counter screen (AID 743033; note: nearly all actives have a fitted effect of over 45% in size)

| SMILES | outcome [1] | Potency [2] | outcome [3] | outcome [4] | outcome [5] | Potency [6] | Potency [7] | Potency [8] | Potency [9] | Potency [10] | Potency [11] | Potency [12] | Potency [13] | Potency [14] | Potency [15] | Potency [16] | Potency [17] | Potency [18] | Potency [19] | Potency [20] |
| --- | --- | --- | --- | --- | --- | --- | --- | --- | --- | --- | --- | --- | --- | --- | --- | --- | --- | --- | --- | --- |
| CN[C@@H]1[C@@H](O[C@H]2O[C@H](CO)[C@@H](N)[C@H](O)[C@H]2O)O[C@H]2C[C@@H](N)[C@@H](O[C@H]3[C@H](O)[C@@H](O)[C@H](N)C[C@@H]3N)O[C@@H]2[C@@H]1O | inactive | inactive | inactive | inactive | inactive | inactive | inactive | inactive | inactive | inactive | inactive | inactive | inactive | inactive | inactive | inactive | inactive | inactive | inactive |  |
| CC[C@@H](C)CCCCC(=O)N[C@@H](CCNCS(=O)(=O)O)C(=O)N[C@H](C(=O)N[C@@H](CCNCS(=O)(=O)O)C(=O)N[C@H]1CCNC(=O)[C@H]([C@@H](C)O)NC(=O)[C@H](CCNCS(=O)(=O)O)NC(=O)[C@H](CCNCS(=O)(=O)O)NC(=O)[C@H](CC(C)C)NC(=O)[C@@H](CC(C)C)NC(=O)[C@H](CCNCS(=O)(=O)O)NC1=O)[C@@H](C)O (X3-[Dab(CH2SO3H)]T[Dab(CH2SO3H)][Dab][Dab(CH2SO3H)][dL]L[Dab(CH2SO3H)][Dab(CH2SO3H)]T; lactam 4-C) | inactive | inactive | inactive | inactive | inactive | inactive | inactive | inactive | inactive | inactive | inactive | 23.7 µM (active) | 23.7 µM (active) | 18.8 µM (active) |  | inactive |  | inactive | inactive |  |
| Cc1cccc(C)c1NC(=O)C1CCCCN1C (stereo not given) | inactive | inactive | inactive | inactive | inactive | inactive | inactive | inactive | inactive | inactive | inactive | inactive | inactive | inactive |  |  |  | inactive |  |  |
| C=CCN1C(=O)C(CC(C)C)NC1=S (stereo not given) | inactive | inactive | inactive | inactive | inactive | inactive | inactive | inactive | inactive | inactive | inactive | inactive | inactive | inactive |  |  |  | inactive |  | inactive |
| O=C(O)[C@@H]1C[C@H](CP(=O)(O)O)CCN1 | inactive | inactive | inactive | inactive | inactive | inactive | inactive | inactive | inactive | inactive | inactive | inactive | inactive | inactive |  | inactive | inactive | inactive | inactive |  |
| CCOC(=O)[C@H](CCc1ccccc1)N[C@@H](C)C(=O)N1[C@H](C(=O)O)C[C@H]2CCCC[C@@H]21 | inactive | inactive | inactive | inactive | inactive | inactive | inactive | inactive | inactive | inactive | inactive | inactive | inactive | inactive |  | inactive | inactive | inactive | inactive | inactive |
| CCCCCCCC1CCC(=O)O1 (stereo not given) | inactive | inactive | inactive | inactive | inactive | inactive | inactive | inactive |  |  |  |  |  |  |  |  |  |  |  |  |
| Cc1onc(-c2c(F)cccc2Cl)c1C(=O)N[C@@H]1C(=O)N2[C@@H]1SC(C)(C)[C@@H]2C(=O)O | inactive | inactive | inactive | inactive | inactive | inactive | inactive | inactive | inactive | inactive | inactive | inactive | inactive | inactive |  |  |  | inactive |  | inactive |
| C/C=C/C1=C(C(=O)O)N2C(=O)[C@@H](NC(=O)[C@H](N)c3ccc(O)cc3)[C@H]2SC1 | inactive | inactive | inactive | inactive | inactive | inactive | inactive | inactive | inactive | inactive | inactive | inactive | inactive | inactive |  |  |  | inactive | inactive |  |
| N[C@@H](Cc1cnc[nH]1)C(=O)O | inactive | inactive | inactive | inactive | inactive | inactive | inactive | inactive | inactive | inactive | inactive | inactive |  | inactive |  | inactive |  | inactive | inactive | inactive |
| CC(=O)N(C)C | inactive | inactive | inactive | inactive | inactive | inactive | inactive | inactive |  |  |  |  |  |  |  |  |  |  |  |  |
| CO/N=C(\C(=O)N[C@@H]1C(=O)N2C(C(=O)O)=C(COC(C)=O)CS[C@H]12)c1csc(N)n1 (stereo in doubt) | inactive | inactive | inactive | inactive | inactive | inactive | inactive | inactive | inactive | inactive | inactive | inactive | inactive | inactive |  |  |  | inactive |  | inactive |
| CO[C@H]1C[C@H](O[C@H]2[C@H](C)[C@@H](O[C@@H]3O[C@H](C)C[C@H](N(C)C)[C@H]3O)[C@@H](C)C[C@]3(CO3)C(=O)[C@H](C)[C@@H](O)[C@@H](C)[C@@H](C)OC(=O)[C@@H]2C)O[C@@H](C)[C@@H]1O | inactive | inactive | inactive | inactive | inactive | inactive | inactive | inactive | inactive | inactive | inactive | inactive | inactive | inactive |  |  |  | inactive |  | inactive |
| Cc1cc(=O)c(C(=O)N[C@@H](C(=O)N[C@@H]2C(=O)N3C(C(=O)O)=C(CSc4nnnn4C)CS[C@H]23)c2ccc(O)cc2)c[nH]1 | inactive | inactive | inactive | inactive | inactive | inactive | inactive | inactive | inactive | inactive | inactive | inactive | inactive | inactive | inactive | inactive |  | inactive | inactive | inactive |
